From PubChem BioAssay AID687020 (Broad Institute, 2013) come the findings set out here.

Screen size: about 1,400 compounds; about 100 (7.1%) were called active. No rule for the calls is given here. The list is a sample of the results. Entries with a potency or affinity are not part of this list.

This test is described as follows: Vero cell toxicity, dose response, cytotoxicity control, plate reader, cherry-pick samples (AID 687020).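 Also: compounds incubated with cells for three days before luminescence read.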 The settings on record: Vero cells toxicity; series mostly up to 19.5 µM.
With `CC(NC(=O)c1ccccc1)C(=O)OCn1nnc2ccccc2c1=O` (configuration not stated), the call was inactive.

On to `CCCc1nc2ccccc2n1C(C)C(=O)NC(C)(C)C` (configuration not stated), for which the compound was classed as inactive.

For the compound `Cc1cc(C)cc(NC(=O)Cn2nnc(C(=O)NCc3cccs3)c2N)c1`, the outcome was inactive.

On to `CN(C)CCCN1c2ccccc2Sc2ccc3ccccc3c21`, for which the outcome was inactive.

Take `CC(C)NC(=O)Nc1ccc2c(c1)C(=O)N([C@H](C)CO)C[C@H](C)[C@H](CN(C)CC1CC1)OCCCC[C@@H](C)O2`: the outcome was inactive.

Turning to `CCCN1[C@H](C(=O)NCC(F)(F)F)[C@@H](CO)[C@@H]2Cn3c(ccc(-c4ccccc4)c3=O)[C@@H]21`, the compound was called inactive.

Regarding `CCOC(=O)c1ccc(NC(=O)c2nc[nH]c2C(=O)NC[C@H](C)O)cc1`, the compound was called inactive.

As for `C[C@H](CO)N1C[C@H](C)[C@@H](CN(C)S(C)(=O)=O)Oc2ccc(NC(=O)Nc3ccccc3)cc2C1=O`, the outcome was inactive.

`CCN(C)C1CN(Cc2cn(Cc3ccccc3)nn2)S(=O)(=O)C1` (configuration not stated): the outcome was inactive.

In the case of `Cc1ccc(Cn2cc(CN3CC(N4CCSCC4)CS3(=O)=O)nn2)cc1` (configuration not stated), the call was inactive.

`COc1ccc(-c2cnc3n2CCCCC3)cc1`: the result was inactive.

As for `CC(=O)N1CCN(C(=O)COC(=O)COc2c(C)cc(C)cc2C)CC1`, the compound was called inactive.

Take `Cc1ccc(S(=O)(=O)N2CCOCC2)cc1NC(=O)CN(C)CC(=O)Nc1cccc(F)c1`: the result was inactive.

For `COc1cccc(NC(=O)CN(C)C(=O)Cc2ccc3c(c2)OCCO3)c1`, the compound was classed as inactive.

For the compound `COC(=O)c1cn(C(=O)c2ccc(OC)c(OC)c2)c2ccccc12`, the call was inactive.

`COc1ccc(COC(=O)C2=C(C)NC(=O)NC2c2ccccc2F)cc1` (configuration not stated): the call was inactive.

In the case of `CCN(CC)C(=O)C1CCN(Cc2ccc(OCc3ccccc3)cc2)CC1`, the outcome was inactive.

Turning to `N#CC[C@H](c1ccccc1)N1CCN(Cc2ccccc2)CCC1=O`, the call was inactive.

Consider `CCCN1CCC(=O)N([C@H](CSc2ccccc2)Cc2ccccc2)CC1`, for which the call was inactive.

For `CC(C)C[C@@H](COc1ccccc1)N1CCN(CCc2ccccc2)CCC1=O`, the call was inactive.

`Cc1noc(C)c1NC(=O)Nc1ccc2c(c1)CC(=O)N([C@@H](C)CO)C[C@H](C)[C@@H](CN(C)C(=O)Nc1ccccc1)O2`: the compound was called inactive.

As for `CCOc1ccc2[nH]cc(S(=O)(=O)c3ccc(C)cc3)c(=O)c2c1`, the result was inactive.

With `COc1ccc(NC(=O)c2cc3ccccc3cc2O)cc1`, the result was inactive.

Take `O=C(Oc1ccccc1)c1ccccc1C(=O)Oc1ccccc1`: the compound was classed as inactive.

As to `COc1ccc(N2CCN(CC(O)COc3ccc(F)cc3)CC2)cc1` (configuration not stated), the compound was classed as inactive.

Regarding `Clc1cc(Br)ccc1OCCOCCN1CCCC1`, the compound was called inactive.

For `Clc1cc(Br)ccc1OCCCn1ccnc1`, the compound was classed as inactive.

For `N#CCc1ccc(NC(=O)c2cc(S(=O)(=O)N3CCOCC3)ccc2Cl)cc1`, the compound was called inactive.

`COc1ccc(-c2cc(N3C(=O)Nc4ccccc4N3O)n[nH]2)cc1OC`: the call was inactive.

With `CCNC(=O)N(C)C[C@H]1N[C@@](CC)(C(=O)OC)[C@H]2C(=O)N(Cc3ccccc3)C(=O)[C@@H]12`, the outcome was inactive.

Take `Cc1ccccc1N1Cc2ccccc2C1=O`: the compound was called inactive.

For the compound `CN1CCN(S(=O)(=O)c2cccs2)CC1`, the outcome was inactive.

Take `COC(=O)N1CCCCC1c1cc(C(=O)Nc2ccccc2Cl)no1` (configuration not stated): the compound was called inactive.

Turning to `Cc1ccc(F)cc1C(=O)N1CCCCC1c1cc(C(=O)NC(C)C)no1` (configuration not stated), the result was inactive.

Regarding `COc1ccc(S(=O)(=O)N2CCCCC2c2cc(C(=O)Nc3ccccc3)no2)cc1` (configuration not stated), the outcome was inactive.

`O=C(NCc1ccc(Cl)c(Cl)c1)c1cc(C2CCCCN2C(=O)OCCF)on1` (configuration not stated): the result was inactive.

In the case of `Cc1ccc(NC(=O)C2CCN(S(C)(=O)=O)CC2)cc1Cl`, the compound was classed as inactive.

Regarding `C[C@H](NC(=O)[C@H]1[C@H](CO)[C@H]2Cn3c(cccc3=O)[C@@H]1N2Cc1cccnc1)c1ccccc1`, the outcome was inactive.

For the compound `CC(C)(C(=O)N1CCC1(C)C(=O)Nc1ccccc1Br)c1ccccc1` (configuration not stated), the call was inactive.

Regarding `Cc1c(C(=O)NCc2ccc(C#N)cc2)sc(=O)n1Cc1ccccn1`, the compound was called inactive.

For `COc1ccc2oc(C(=O)OC(C)C(=O)N3CCC(C)CC3)c(C)c2c1` (configuration not stated), the call was inactive.

Consider `Cc1ccc2oc(C(=O)N(Cc3ccncc3)CC3CCCO3)c(C)c2c1` (configuration not stated), for which the outcome was inactive.

For the compound `Cc1ccc(S(=O)(=O)Nc2ccc(O)c3ncccc23)cc1`, the compound was classed as inactive.

Turning to `COCCNC(=O)C1CCC(CNS(=O)(=O)c2ccc(F)cc2)CC1` (configuration not stated), the result was inactive.

On to `CCCC(=O)Nc1ccc2nn(-c3ccc(OC)cc3)nc2c1`, for which the call was inactive.

Consider `COc1cc(C(=O)OCCCN2CCOCC2)cc(OC)c1OC`, for which the call was inactive.

For the compound `CCN(CC)S(=O)(=O)c1cccc(C(=O)NCC2(N3CCOCC3)CCCCC2)c1`, the compound was classed as inactive.

As for `CC(C)C[C@@H](CN1C(=O)C(=O)NC[C@@H]1CC(C)C)NC(=O)Cc1ccccc1`, the call was inactive.

For the compound `CCNC(=O)C[C@H]1CC[C@H]2[C@@H](COC[C@H](O)CN2Cc2ccc(Cl)c(Cl)c2)O1`, the outcome was inactive.

Regarding `Cc1cccc(C)c1NC(=O)C1(C)CSCC(=O)N1Cc1cccc(C(F)(F)F)c1` (configuration not stated), the outcome was inactive.

As for `C=Cc1ccc(Cn2c(C)c(C(=O)NCc3cccc(C(F)(F)F)c3)sc2=O)cc1`, the call was inactive.

`CC(=O)Nc1ccc(OCCCN2CCC(C(O)(c3ccccc3)c3ccccc3)CC2)cc1`: the outcome was inactive.

In the case of `O=C(Nc1ccc(F)cc1)C1CCCN(S(=O)(=O)c2ccc3[nH]c(=O)ccc3c2)C1` (configuration not stated), the compound was classed as inactive.

Take `Cc1ccc(NC(=O)C2(c3cccs3)CCOCC2)cc1C`: the result was inactive.

As for `Cc1ccc(NC(=O)CN2CCC(NC(=O)c3cccc(F)c3)CC2)cc1C`, the outcome was inactive.

With `Nc1nc2c(ncn2[C@@H]2O[C@H](CNCc3ccc(F)c(N4CCOCC4)c3)[C@@H](O)[C@H]2O)c(=O)[nH]1`, the compound was classed as inactive.

For the compound `CC1(c2nnnn2Cc2ccccc2)CCC(=O)N1CCCn1ccnc1` (configuration not stated), the compound was classed as inactive.

Turning to `COc1ccc(NC(=O)CN(C)C(=O)CC2CCCC2)cc1`, the outcome was inactive.

With `COC(=O)c1c(-c2ccc(OC)cc2)sc2cc3c(cc12)OCO3`, the result was inactive.

As for `CC1CCN(C(=O)COC(=O)CNC(=O)c2ccccc2F)CC1`, the result was inactive.

Regarding `Nc1sc(-c2ccccc2)cc1C(=O)NCCN1CCOCC1`, the outcome was inactive.

On to `COc1ccc(-c2nc(CN3CCC(C(=O)N4CCOCC4)CC3)c(C)o2)c(OC)c1`, for which the result was inactive.

Turning to `O=C(NCC1CCCCC1)[C@H]1[C@H](CO)[C@H]2Cn3c(cccc3=O)[C@@H]1N2CCc1ccccc1`, the result was inactive.

Turning to `O=C(c1cccnc1)N1CC2(C1)[C@H](c1ccccc1)[C@@H](CO)N2Cc1ccccc1`, the outcome was inactive.

Turning to `CN(C)CC#Cc1ccc([C@H]2[C@@H](CO)N(C(=O)C3CCC3)[C@H]2C#N)cc1`, the outcome was inactive.

Consider `COC(=O)[C@H]1CN(C(=O)c2ccccc2)C(=O)N1`, for which the outcome was inactive.

For `COc1cc2cc(CCCOC(=O)CCCC(=O)O)oc(=O)c2cc1OC`, the compound was classed as inactive.

As for `O=C(CCNC(=O)OCC1c2ccccc2-c2ccccc21)NOCc1ccccc1`, the compound was called inactive.

With `Cc1cccc(C)c1OCC(=O)NNC(=O)CCCn1c(=O)oc2ccccc21`, the outcome was inactive.

`CC(=O)NCCC(=O)Nc1cc(S(=O)(=O)N2CCCCC2)ccc1N1CCN(C)CC1`: the result was inactive.

In the case of `C[C@@H]1CCCCO[C@@H](CN(C)C(=O)Cc2ccccc2)[C@H](C)CN([C@H](C)CO)C(=O)c2cc(NS(=O)(=O)c3ccc(Cl)cc3)ccc2O1`, the compound was called inactive.

`CN(C)c1ccc2c(c1)[C@H]1C[C@@H](CC(=O)NCc3ccc(Oc4ccccc4)cc3)O[C@H](CO)[C@H]1O2`: the compound was classed as inactive.
